The list is not random: actives were taken first. Their share in the collection is about 3.4%.
MITF inh: human MITF inhibition, primary screen | AlphaScreen MITF homodimerization, bead proximity signal | inhibition, % at 2.6 µM | O75030 | AID 1259374 | hit rate 0.91% among 650,000; in the data active = inhibition above about 50%;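 also: 0% = vehicle wells with protein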
TEAD-YAP inh: TEAD-YAP interaction inhibition; HEK-TIYL cells, TEAD-Gal4/YAP UAS-luciferase luminescence; inhibition, % at 9.12 µM; hit rate 1.4% among 640,000; in the data active = inhibition above about 32%;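 also: 0% = median of test compound wells and 100% = reference inhibitor wells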
GPR151 ag: activators of human GPR151; PathHunter beta-arrestin GPR151 cells, luminescence; Q8TDV0; activation, % at 11.2 µM; AID 1508602; hit rate 1% among 650,000; in the data active = activation above about 4.9%;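 also: 0% = median of compound wells and 100% = cells with positive control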
FBW7 act: human FBW7 E3 ligase activation, primary screen; Q969H0; normalized activity (activation), % at 26.1 µM; hit rate 0.13% among 650,000; AlphaScreen FBW7–phospho-cyclin E peptide binding, activator screen; in the data active = normalized activity above about 1.9%;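 also: purified mutant Fbw7 with reduced substrate affinity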
Target sequence (Q969H0 whole entry, looked up): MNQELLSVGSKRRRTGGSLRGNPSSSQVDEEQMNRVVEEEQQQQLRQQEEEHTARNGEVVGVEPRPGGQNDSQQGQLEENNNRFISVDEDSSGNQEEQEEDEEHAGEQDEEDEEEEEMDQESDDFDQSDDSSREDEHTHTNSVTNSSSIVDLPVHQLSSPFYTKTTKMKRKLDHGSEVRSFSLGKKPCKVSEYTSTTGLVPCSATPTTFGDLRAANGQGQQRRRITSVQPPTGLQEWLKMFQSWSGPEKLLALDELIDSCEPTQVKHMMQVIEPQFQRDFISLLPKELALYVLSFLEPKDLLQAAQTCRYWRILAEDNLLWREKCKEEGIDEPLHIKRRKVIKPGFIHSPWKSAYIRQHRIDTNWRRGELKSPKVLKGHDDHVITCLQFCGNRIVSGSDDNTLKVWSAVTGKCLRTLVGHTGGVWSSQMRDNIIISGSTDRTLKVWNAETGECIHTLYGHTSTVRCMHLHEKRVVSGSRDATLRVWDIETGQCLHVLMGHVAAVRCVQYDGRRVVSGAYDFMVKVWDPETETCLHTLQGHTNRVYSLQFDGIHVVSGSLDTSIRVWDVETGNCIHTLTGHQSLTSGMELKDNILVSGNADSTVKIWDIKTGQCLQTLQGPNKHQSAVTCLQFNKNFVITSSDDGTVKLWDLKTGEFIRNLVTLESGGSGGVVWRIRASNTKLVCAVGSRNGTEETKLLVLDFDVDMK
The depositor's hits bear a star.

SMILES	MITF inh	TEAD-YAP inh	GPR151 ag	FBW7 act
O=C(NC1(C(=O)Nc2ccccc2)CCCCC1)c1ccc2ccccc2n1	10	-1	-1	0
COc1ccc(-c2nc(NCCO)c3ncn(-c4ccccc4)c3n2)cn1	7	73*	-1	0
CC(=O)Nc1cc(NC(C)=O)cc(C(=O)Nc2nc3c(s2)CCCC3)c1	6	52*	1	0
Cc1csc(NC(=O)CSc2nnc(-c3cccnc3)n2-c2cccc(C)c2C)n1	-4	13	0	0
OC1(c2ccc(OC(F)F)cc2)CSC(=Nc2cccnc2)N1C1CC1 (centres undefined)	20	42*	0	0
O=C(/C=C/Nc1ccccc1[N+](=O)[O-])c1ccccc1	11	67*	-5	0
CCCNS(=O)(=O)c1cc(C)ccc1OC	-25	2	1	0
Oc1ccc(Br)cc1CNc1nc2ccccc2[nH]1	74*	-10	0	0
Cc1cccc2sc(NC(=O)c3cn(C)c(=O)c4ccccc34)nc12	2	5	3	0
CSc1ncc(C(=O)Nc2cccc(F)c2)c(C)n1	10	-2	0	0
CCCOc1ccc(-c2nc(N(CC)CC)c3ccccc3n2)cc1	26	-1	-1	0
CCc1nnc(NC(=O)c2ccc(OC)cc2)s1	18	40*	-7	0
CC(=O)N(C1=C(N2CCCCC2)C(=O)c2ccccc2C1=O)c1cccc(Cl)c1	56*	-2	0	0
COc1ccc(-c2cnnc(NCCCn3ccnc3)n2)cc1	1	32*	0	0
CCN(CC)c1ccc(/C=N/N=C(N)N)c(O)c1	13	50*	3	0
CCOC(=O)C1CCN(c2c(NCCCN3CCN(C)CC3)c(=O)c2=O)CC1	3	12	0	1
CCOc1ccc(NC2=C(N3CCOCC3)C(=O)c3ccccc3C2=O)cc1	54*	-25	1	0
O=[N+]([O-])c1cccc(-c2csc(Nc3ccc4c(c3)OCO4)n2)c1	26	-21	-1	0
Cc1ccccc1-n1nc2c(c1NC(=O)c1cc([N+](=O)[O-])ccc1Cl)CS(=O)(=O)C2	-19	67*	3	0
O=C(NC1c2ccccc2-c2ccccc21)c1cccc([N+](=O)[O-])c1	-2	54*	-1	0
c1cncc(CN2CCC(c3nc(-c4ccsc4)no3)CC2)c1	5	-7	-2	0
CC(C)N(CCNc1nc(Nc2ccnn2C)nc2c1ncn2-c1ccsc1)C(C)C	3	35*	3	0
COc1ccccc1-n1c(=O)[nH]c2c(C(N)=O)nc(-c3cccc(O)c3)nc21	18	34*	-2	0
CCc1cccc(C)c1NS(=O)(=O)c1ccc(NC(C)=O)cc1	-1	-4	0	0
O=C1CCCN1CCCNc1nc(NCCOc2ccccc2)c2ncn(-c3ccccc3)c2n1	8	-9	-1	0
SMILES	MITF inh	TEAD-YAP inh	GPR151 ag	FBW7 act
O=C(Nc1cccc2cnccc12)c1cccc(S(=O)(=O)N2CCCCCC2)c1	8	38*	1	0
Nc1ccc(C(=O)Nc2ccc(O)cc2)cc1	6	26	0	0
Cc1ccccc1OCc1nc2ccc(-c3cn[nH]c3)cc2c(=O)[nH]1	-1	33*	2	0
Cc1ccc(C)c(-c2csc(NC(=O)c3ccc(S(=O)(=O)N4CCOCC4)cc3)n2)c1	-7	42*	0	0
CC1(C)CC(=O)C2=C(C1)Nc1ccc3ncccc3c1C2c1cccc(Cl)c1Cl (centres undefined)	2	3	2	0
CCOC(=O)/C(C#N)=C/c1ccc(O)cc1O	3	11	-5	0
Cc1ccccc1CNC(=O)C1CCN(C(=O)N2CC(C)Oc3ccccc32)CC1 (centres undefined)	-10	-2	-3	0
COc1ccc(C(C)=O)cc1COC(=O)c1ccc(-n2nc(C)cc2C)cc1	-13	0	0	0
O=C(NC1CCCCCC1)c1ccc(Cl)cc1Cl	10	33*	-1	0
COc1cc(COc2cc3oc(=O)c4c(c3cc2Cl)CCC4)cc(OC)c1OC	9	5	0	0
Cc1cccc(-n2ncc3c(N4CCN(c5ccccc5)CC4)ncnc32)c1	-4	-8	0	0
CCOC(=O)C1CCN(C(=O)CSCc2c(Cl)cccc2Cl)CC1	2	3	-1	0
Cn1nc(CC(=O)Nc2ccc(Cl)cc2)c2ccccc2c1=O	19	39*	-1	1
FC(F)(F)c1cccc(CNc2ncnc3sccc23)c1	-13	46*	4	0
O=C(Nc1ccc(Br)cn1)c1ccc(C2CCCCC2)cc1	15	10	1	1
CC(=O)Cn1nnc(-c2ccccc2)n1	2	-10	-1	0
O=[N+]([O-])c1ccc(S(=O)(=O)N2CCN(C3CCCCCC3)CC2)cc1	38	0	0	0
Cc1ccc(CSc2ccc(C(=O)NNC(=O)c3ccccn3)cc2[N+](=O)[O-])cc1	27	50*	-2	0
Oc1c(C=Nc2ccc(Cl)cc2)sc2ccccc12	16	10	0	0
O=C1CCCC2=C1C(c1cc(Br)ccc1O)C1C(=O)c3ccccc3C1=N2 (centres undefined)	16	50*	3	0
O=C(Nc1ccc(O)c(-c2nc3ccccc3s2)c1)c1ccccc1Oc1ccccc1	-7	-1	1	0
CC(=O)CCc1ccc(OCCN2CCN(C)CC2)cc1	1	-8	0	0
Cc1nc2scc(C)n2c1C(=O)NC1CCC1	18	7	-1	1.9*
O=C(COc1ccccc1)NC(c1ccco1)c1cc(Cl)c2cccnc2c1O (centres undefined)	25	85*	-1	0
CCN(CC)c1ccc(/C=N\NC(=O)c2ccc(O)cc2)cc1	1	27	0	0
SMILES	MITF inh	TEAD-YAP inh	GPR151 ag	FBW7 act
COc1ccc2oc(-c3cccc(NC(C)=O)c3)nc2c1	-2	40*	-8	0
CCOc1ccc(OC(=O)c2ccc(C(=O)Oc3ccc(OCC)cc3)nc2)cc1	-12	-6	-1	0
O=C(c1cc(-c2ccc3c(c2)OCO3)on1)N1CCCC1	-14	41*	-2	0
FC(F)(F)c1ccc(Cn2cnc3c(NCCOc4ccccc4)nc(-c4ccc(N5CCOCC5)nc4)nc32)cc1	20	8	0	2.0*
Cc1ccccc1C(=O)Nc1nnc(-c2ccc(Cl)s2)o1	-5	8	0	0
COc1ccc(N2C(=O)NC3CC2(C)Oc2ccc(Cl)cc23)cc1OC (centres undefined)	-1	6	1	2.2*

Screening data as filed in PubChem BioAssay.
